From PubChem BioAssay
An excerpt weighted towards active compounds, which were near 2% of everything screened.
Fam108B inh: mouse Fam108B serine hydrolase inhibitors, primary screen, counter-screen for RBBP9 inhibitor project, biochemical, fluorescence polarization; inhibition, % at 9.51 µM; recombinant Fam108B, FP-Rh probe fluorescence polarization; 300,000 tested, 0.33% active;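 active = inhibition above the screen mean inhibition plus 3 SD, computed separately per campaign, cut at about 18% in these data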;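 also: inhibitors lower polarization as less probe binds the enzyme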
GSTO1 counter: inhibitors of recombinant GSTO1, primary screen, counter-screen for RBBP9 inhibitor project, biochemical, fluorescence polarization. AID 1974, 2009. inhibition, % at 5.96 µM. activity-based probe fluorescence polarization. 300,000 tested, 1.1% active;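 active = inhibition above the campaign mean inhibition plus 3 SD, cut at about 35% in these data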
PME-1 primary: PME-1 inhibitors via competitive probe labeling, primary screen, biochemical, fluorescence polarization, FP-Rh probe, HTS; 320,000 tested, 0.53% active; AID 2130, 2009; recombinant PME-1; inhibition, % at 5.9 µM; Protein phosphatase methylesterase 1 (Homo sapiens), Q9Y570;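 active = inhibition above the campaign mean of all compounds plus 3 SD, cut at about 26% in these data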;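 also: competitive labeling of PME-1 active site by serine hydrolase directed probe; inhibitors block probe labeling so polarization falls and inhibition rises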
Target sequence (Q9Y570 whole entry, looked up): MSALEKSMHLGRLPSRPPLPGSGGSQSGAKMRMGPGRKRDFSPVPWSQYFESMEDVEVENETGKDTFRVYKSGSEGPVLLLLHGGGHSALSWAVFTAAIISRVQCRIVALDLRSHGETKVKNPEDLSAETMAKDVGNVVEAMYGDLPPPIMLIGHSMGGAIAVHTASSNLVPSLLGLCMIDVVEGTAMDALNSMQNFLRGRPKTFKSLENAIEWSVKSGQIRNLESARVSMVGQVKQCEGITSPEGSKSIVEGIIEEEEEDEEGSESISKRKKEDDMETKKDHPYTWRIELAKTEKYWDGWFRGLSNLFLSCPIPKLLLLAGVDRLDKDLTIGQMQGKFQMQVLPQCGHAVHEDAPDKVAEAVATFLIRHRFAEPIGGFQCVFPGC
LYPLA2 counter: LYPLA2 inhibitors, primary screen, counter-screen for PME1 inhibitor project, biochemical, fluorescence polarization, FP-Rh probe ABPP | Acyl-protein thioesterase 2 (Homo sapiens), O95372 | recombinant LYPLA2 | inhibition, % at 5.9 µM | 320,000 tested, 0.38% active | AID 2177, 2009;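 active = inhibition above the screen-wide mean plus 3 SD, limit set per campaign, cut at about 26% in these data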
PREPL inh: PREPL enzyme inhibitors, primary screen, biochemical, fluorescence polarization; inhibition, % at 5.96 µM; Prolyl endopeptidase-like (Homo sapiens), Q4J6C6; 320,000 tested, 0.68% active; recombinant PREPL, fluorescence polarization activity-based probe
LYPLA1 inh: LYPLA1 inhibitors, primary screen, counter-screen for PME1 inhibitor project, biochemical, fluorescence polarization, FP-Rh probe ABPP | 320,000 tested, 0.16% active | recombinant LYPLA1 | Acyl-protein thioesterase 1 (Homo sapiens), O75608 | AID 2174, 2009 | inhibition, % at 5.9 µM;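 active = inhibition above the mean of all tested compounds plus 3 SD, set per campaign, cut at about 14% in these data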;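 also: inhibitors block serine hydrolase probe labeling of LYPLA1 so polarization falls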
LYPLA2 conf: LYPLA2 inhibitors, retest, confirmation, counter-screen for PME1 inhibitor project, biochemical, fluorescence polarization, FP-Rh probe ABPP; inhibition, % at 5.9 µM; shares compounds with LYPLA2 counter; 1,100 tested, 72% active; recombinant LYPLA2;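 active = mean inhibition across replicates above the hit cutoff set in the primary screen, cut at about 26% in these data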;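 also: blocked labeling of the enzyme by serine hydrolase FP-Rh probe lowers polarization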
PREPL confirm: human PREPL enzyme inhibitors, confirmation, biochemical, fluorescence polarization | shares compounds with PREPL inh | recombinant PREPL, fluorescence polarization activity probe | inhibition, % at 5.96 µM | 2,000 tested, 67% active | AID 2803, 2010
Each line names hits and unclear results; the compound was inactive in the other large screens (follow-up assays come after a bar, where shown). Rule as the data show it, unless noted: active = inhibition above about 43%; inactive = the rest.

Cc1ccc(C(=O)N2CCN(c3ccc(NC(=O)COc4ccccc4C)cc3)CC2)cc1	LYPLA2 counter 29.3, PREPL inh 51.9 | LYPLA2 conf 26.8 | PREPL confirm 50.8
Cc1ccc(CN2CCSc3ccc(C(=O)NCC4CCCO4)cc32)cc1 (centres undefined)	PREPL inh 43.2 | PREPL confirm inactive
O=C(O)C1Nc2c(O)cc(Cl)c([N+](=O)[O-])c2C2C=CCC12 (centres undefined)	Fam108B inh 79.2, GSTO1 counter 57.2, LYPLA2 counter 34.8, PREPL inh 94.2 | LYPLA2 conf inactive | PREPL confirm inactive
COc1ccc2c(c1OC)C(=O)OC2C1c2c(cc3c(c2OC)OCO3)CCN1C (centres undefined)	none
O=C1OCC=C1NNC(=O)c1cccnc1	none
COc1cc(C(=O)NCC(=O)NC(C)CCc2ccccc2)cc(OC)c1OC (centres undefined)	LYPLA2 counter 27.4 | LYPLA2 conf inactive
C#CCOCCOCCOCCNc1nc(N2CCN(C(=O)CCCCCCCCCCNC(=O)Cn3cc(CCCCCN)nn3)CC2)nc(N2CCN(C(=O)CCCCCCCCCCNC(=O)[C@H]([C@@H](C)CC)n3cc(CCCCCN)nn3)CC2)n1	LYPLA2 counter 31.0, PREPL inh 62.1 | LYPLA2 conf inactive | PREPL confirm 56.5
C#CCOCCOCCOCCNc1nc(N2CCN(C(=O)CCCCCCCCCCNC(=O)[C@H]([C@@H](C)CC)n3cc(CCCCCN)nn3)CC2)nc(N2CCN(C(=O)CCCCCCCCCCNC(=O)[C@@H]([C@H](C)O)n3cc(C)nn3)CC2)n1	LYPLA2 counter 29.1, PREPL inh 46.4 | LYPLA2 conf 29.5 | PREPL confirm inactive
CC(C)CSC1=NSC2=NC(=O)/C(=C\c3ccccc3)C(=N)N12	none
O=C(NC1=NCCS1)C1CCN(S(=O)(=O)c2ccccc2C(F)(F)F)CC1	none (no result: Fam108B inh, GSTO1 counter)
N#C/C(=C\c1ccc(N2CCOCC2)c([N+](=O)[O-])c1)c1nc2ccccc2[nH]1	LYPLA2 counter 30.6, PREPL inh 45.0 | LYPLA2 conf 52.8 | PREPL confirm inactive
O=c1ccc(-c2ccccc2)nn1Cc1ccc(F)cc1	LYPLA2 counter 27 | LYPLA2 conf inactive
Nc1nc(-c2c[nH]c3ccccc23)cs1	none
CCCc1cc(=O)n2[nH]c(-c3ccccc3)cc2n1	none
Cc1cccc(COc2ccc(/C=N/NC(=O)c3nnn(-c4nonc4N)c3COc3ccc(F)cc3)cc2)c1	none
O=C(CC1SC(N2CCCCC2)=NC1=O)Nc1ccc(C(=O)NCCc2ccc(F)cc2)cc1 (centres undefined)	LYPLA2 counter 48.6 (no result: Fam108B inh, GSTO1 counter) | LYPLA2 conf 38.6
CCOc1ccc(/C=N/NC(=O)c2cc(-c3ccco3)nc3ccccc23)cc1	none
O=C(O)CN1C(=O)/C(=C\c2cc(Br)ccc2OCc2ccc(F)cc2)SC1=S	LYPLA2 counter 41 | LYPLA2 conf 44
CC(C)CN(CCNC(=O)CN1N=C(c2ccc(Cl)cc2)CCC1=O)CC(C)C	PREPL inh 49 | PREPL confirm inactive
CN1/C(=C\C=O)C(C)(C)c2ccccc21	none
Cc1ccc(C(=O)Oc2ccc(/C=C3\C(=N)N4N=C(N5CCOCC5)SC4=NC3=O)cc2)cc1	PREPL inh 62 | PREPL confirm inactive
Cc1ccccc1/C=N/Nc1nc2ccccc2c(=O)n1O	none
